Source: PubChem
MITF TRPM1 HTS = activators of MITF-driven TRPM1 promoter reporter, primary screen, cell-based, SK-MEL-5, luciferase, single point; SK-MEL-5 TRPM1-promoter luciferase, 24 h; % of positive control, neutral wells = 0; 300,000 tested, 0.75% active; activation, % at 12.5 µM;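 active = mean activation of at least 80% with every replicate also reaching 80%; inconclusive = mean reaches 80% but some replicate falls short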;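 note: 0% = neutral control wells and 100% = parthenolide positive control wells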
Wnt bcat act = Wnt/beta-catenin pathway activators, primary screen, cell-based, plate reader, single point. Wnt/beta-catenin reporter cell assay, activator. activation, % at 9.35 µM. 300,000 tested, 1.2% active. AID 743398, 2014; in the data active = activation above about 30%, passing the limit was not always enough; inconclusive = no clear call, values can overlap the other calls;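 note: 0% = neutral control wells and 100% = positive control wells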
esBAF inh = Bmi1 luciferase reporter increase in mESCs, primary screen, esBAF inhibitor project, mouse ES cells, Bmi1 luciferase knock-in, single point; 24 h; 100% = twice the neutral-well signal; reporter increase, % at 12.5 µM; 350,000 tested, 2% active; in the data active = activation above about 40%; inconclusive = no clear call, values can overlap the other calls;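 note: 0% = median of the plate's neutral control wells and 100% = double that signal; a rise in the Bmi1 reporter signal indicates esBAF inhibition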
HSF1 inhib = HSF1 inhibitors in luciferase reporter cells, primary screen, cell-based, NIH3T3, luminescence; AID 2098, 2009; NIH3T3-HGL HSE-luciferase, MG132-induced, luminescence 8 h; hits give low values; activity change, negative = inhibition, % at 7.5 µM (by protocol); 300,000 tested, 0.77% active;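 active = more than half of replicate wells show activity change below -50%, luminescence cut by over half; inconclusive = some wells, but at most half, below -50%; inactive = no replicate well below -50%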;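 note: luciferase reports HSF-1 transcriptional activity via heat shock element; 0% = median of DMSO wells and -100% = zero luminescence signal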
HSF1 activator = HSF-1 activators, primary screen, NIH3T3-HGL cells, MG132 stress, luminescence, single point; 300,000 tested, 1.7% active; NIH3T3-HGL HSF-1 luciferase reporter, 8 h; 100% = twice DMSO control signal; AID 504408, 2011; activation, % at 9 µM;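 active = mean replicate activation of at least 50% with a set share of replicates each reaching 50%; inconclusive = only one of those two conditions met; inactive = mean below 50% and too few replicates reaching it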;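 note: 0% = median of the neutral control wells and 100% = twice that signal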
Ring1 derepress = Ring1 mRNA increase in mouse ESCs, confirmation, esBAF inhibitor project, cell-based, mouse ESC, RT-qPCR, cherry-pick | shares compounds with esBAF inh | mouse ESC E14, Ring1 mRNA RT-qPCR fold change | fold change at 33 µM | 550 tested, under 10 active;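 active = Ring1 gene expression raised more than 2-fold over untreated cells in both replicates at either tested dose; inconclusive = only one replicate above 2-fold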;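 note: Ring1 transcript normalised to actin housekeeping signal by TaqMan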
Fgf4 repress = Fgf4 mRNA decrease in mouse ESCs, confirmation, esBAF inhibitor project, cell-based, mouse ESC, RT-qPCR, cherry-pick; 550 tested, 4% active; shares compounds with esBAF inh; mouse ESC E14, Fgf4 mRNA qPCR fold change; hits give low values; AID 743177, 2013; Fgf4 expression fold change at 33 µM;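 active = Fgf4 expression under 0.8 fold of control in both repeat measurements at one or both tested doses; inconclusive = under 0.8 fold in just a single repeat measurement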;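 note: Fgf4 transcript normalised to actin in duplex TaqMan qPCR; cells exposed to compound for 24 h before lysis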
esBAF Bmi1 qPCR = esBAF inhibition via Bmi1 de-repression, confirmation, cell-based, RT-qPCR, mouse ESC, single point, cherry-pick | shares compounds with esBAF inh | mouse ESE14 ES cells, Bmi1 mRNA qPCR fold; hits give high values | fold change at 33 µM | 550 tested, under 10 active | AID 743180, 2013;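 active = Bmi1 expression fold change above 6 at either tested concentration, seen in replicate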;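 note: higher fold means more Bmi1 de-repression and stronger esBAF inhibition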
A549 cytotox = A549 cell cytotoxicity, cytotoxicity control, plate reader, single point, cherry-pick. cell viability change % (negative = cytotoxic), % at 25 µM, hits read low. shares compounds with esBAF inh. AID 743188, 2013. 550 tested, under 10 active; call rule not given here
HepG2 tox SP = HepG2 cell cytotoxicity, cytotoxicity control, plate reader, single point, cherry-pick; 550 tested, 4% active; shares compounds with esBAF inh; AID 743189, 2013; hits give low values; activity change, negative = inhibition, % at 25 µM; in the data active = activity change below about -50%
HEK293 tox SP = HEK293 cell cytotoxicity, cytotoxicity control, plate reader, single point, cherry-pick; AID 743190, 2013; activity change, negative = inhibition, % at 25 µM, hits read low; shares compounds with esBAF inh; 550 tested, 3% active; in the data active = activity change below about -38%, passing the limit was not always enough
Starred values were filed as active, the others as inactive; ? = inconclusive; . = not tested or not shown. Shown are actives, neighbours in structure and some others; about 3.8% of the full set was active somewhere.

SMILES | MITF TRPM1 HTS | Wnt bcat act | esBAF inh | HSF1 inhib | HSF1 activator | Ring1 derepress | Fgf4 repress | esBAF Bmi1 qPCR | A549 cytotox | HepG2 tox SP | HEK293 tox SP
Nc1ccc2c(c1)C(=O)c1ccc(N)cc1-2 | 32.2 | -1.7 | 76.1* | . | . | 1.25 | 0.939 | 1.74 | -0.5 | -3.5 | 5.8
CC(C)c1ccc(CNc2ncc(Br)cn2)cc1 | 95.6* | 20.9 | 72.9* | 21.6 | 30.3 | 0.882 | 0.993 | 1.45 | -12.0 | -63.0* | -17.6
O=C(Cc1cccs1)Nc1nc2c(s1)CCCC2 | 55.6 | 13.4 | 59.2* | 11.6 | 43.8 | 1.03 | 0.793* | 1.31 | -27.5 | 9.1 | -54.6*
C[C@H](CO)N1C[C@H](C)[C@H](CN(C)C)Oc2ccc(NS(=O)(=O)c3cn(C)cn3)cc2CC1=O | . | . | 2.4 | . | . | . | . | . | . | . | .
COCc1cn(CC[C@H]2CC[C@H](NC(=O)Nc3ccc(C(F)(F)F)cc3)[C@@H](CO)O2)nn1 | . | . | -0.2 | . | . | . | . | . | . | . | .
COC(=O)c1ccc(OC(=O)/C=C/c2ccco2)cc1 | 7.9 | -1.7 | -5.1 | 16.5 | 12.3 | . | . | . | . | . | .
CNc1ccc(/C=C/C(=O)c2ccc(C)cc2)cc1[N+](=O)[O-] | -2.3 | -1.8 | . | 24.9 | 33.7 | . | . | . | . | . | .
Cc1ccc(SCCN2CCC(C)CCC2=O)cc1 (configuration not stated) | ? | 28.5 | 82.7* | 18.5 | 39.4 | 0.98 | ? | 1.24 | -11.2 | -44.4 | -20.4
COc1ccc(-c2csc(Nc3ccccc3)n2)cc1 | 64.6 | 15.5 | . | -0.1 | 21.1 | . | . | . | . | . | .
Cc1ccc(OCc2ccc(C(=O)NCC3CCCO3)cc2)cc1 (configuration not stated) | -4.7 | -1.1 | . | 5.0 | 13.0 | . | . | . | . | . | .
COc1ccc(-c2csc3nc[nH]c(=O)c23)cc1OC | 7.6 | 2.2 | -6.5 | -13.7 | -17.1 | . | . | . | . | . | .
O=C1NC(=Nc2ccccc2)S/C1=C\c1cccn1-c1ccccc1 | 21.2 | . | 67.0* | 5.1 | 35.4 | 2.59* | 0.444* | 10.7* | -9.8 | 14.3 | -43.3
C[C@@H](NC(=O)C[C@@H]1C[C@@H]2c3cc(NC(=O)NC4CCCC4)ccc3O[C@@H]2[C@@H](CO)O1)c1ccccc1 | . | . | 1.2 | . | . | . | . | . | . | . | .
C/C=C/c1ccc2c(c1)O[C@H](CN(C)C(=O)c1cnccn1)[C@@H](C)CN([C@@H](C)CO)S2(=O)=O | . | . | 2.9 | . | . | . | . | . | . | . | .
Cc1cccc(C)c1OCc1cc(C(=O)N2CCC(C3CCCCC3)C2)no1 (configuration not stated) | 56.3 | 23.9 | 55.8* | 19.8 | 35.3 | 1.17 | 0.865 | 1.44 | -3.2 | 2.3 | -3.1
CCCNC(=O)N[C@@H]1CC[C@@H](CCNS(=O)(=O)c2cccc(F)c2)O[C@H]1CO | . | . | 3.7 | . | . | . | . | . | . | . | .
CCOC(=O)c1nn(-c2ccc(C)cc2)cc1O | 73.1 | . | 3.4 | 14.2 | 31.2 | . | . | . | . | . | .
C[C@@H]1CN([C@@H](C)CO)S(=O)(=O)c2ccc(-c3cncnc3)cc2O[C@H]1CN(C)Cc1cccnc1 | . | . | -6.3 | . | . | . | . | . | . | . | .
Cc1c(Cl)cccc1NC(=O)c1cc(C2CC2)on1 | 43.5 | 7.2 | 66.5* | 12.8 | 37.0 | 1.49 | 1.04 | 1.49 | -4.3 | -12.9 | -13.1
CO[C@@H]1CN(C)C(=O)c2cc(NC(=O)c3cc(C)on3)ccc2OC[C@H](C)N(CC2CC2)C[C@@H]1C | . | . | -0.9 | . | . | . | . | . | . | . | .
C[C@H](CO)N1C[C@H](C)[C@H](CN(C)S(C)(=O)=O)Oc2c(NC(=O)C3CC3)cccc2C1=O | . | . | -4.9 | . | . | . | . | . | . | . | .
CCN(CC)C(=O)OCc1c(-c2ccccc2)ncc2ccccc12 | 101.6* | ? | 105.8* | . | . | 0.924 | ? | 1.96 | -1.9 | -1.8 | -4.4
CO[C@@H]1CN(C)C(=O)c2ccc(NC(=O)c3ccc(F)cc3)cc2OC[C@@H](C)N(C)C[C@@H]1C | . | . | 5.8 | . | . | . | . | . | . | . | .
CN(C)c1ccc(C=Cc2nccc3ccccc23)cc1 | . | 3.3 | 70.1* | . | . | 1.46 | 1.07 | 4.22 | -47.7 | -74.5* | -63.1*
Cc1ccc(N=Nc2cc(C)ccc2O)c(C)c1 | 52.1 | 17.0 | 86.6* | -3.7 | 2.2 | 1.05 | ? | 1.66 | -8.2 | -50.3* | -14.2
SMILES | MITF TRPM1 HTS | Wnt bcat act | esBAF inh | HSF1 inhib | HSF1 activator | Ring1 derepress | Fgf4 repress | esBAF Bmi1 qPCR | A549 cytotox | HepG2 tox SP | HEK293 tox SP
Cc1cc(C)n(-c2ccc(C(=O)OCc3ccccc3)cc2)n1 | 16.2 | -2.0 | . | 10.8 | 31.9 | . | . | . | . | . | .
CCN(CC)S(=O)(=O)c1cccc(-c2cn3cc(C)ccc3n2)c1 | 68.5 | . | 64.8* | 2.8 | 15.2 | 1.1 | 0.774* | 2.01 | 0.2 | -48.9 | -15.1
CC1(C)Cc2c(c(N3CCCC3)nc3sc(C(=O)Nc4ccccc4)c(N)c23)CO1 | 50.6 | 8.7 | 59.3* | 22.3 | 18.3 | 1.38 | 1 | 0.961 | -11.5 | -11.6 | -11.2
C[C@H](NC(=O)C[C@@H]1C=C[C@H](NC(=O)Cc2ccccn2)[C@H](CO)O1)c1ccccc1 | . | . | 2.0 | . | . | . | . | . | . | . | .
Cc1ccc(C)c(N2CCN(C(=O)CCc3nc(-c4cccc(Cl)c4)no3)CC2)c1 | 72.9 | 0.4 | 89.9* | . | . | 1.05 | 1.23 | 0.861 | 1.8 | -37.0 | -0.3
Cn1cc(C(=O)O)c(-c2ccc3c(c2)OCCCO3)n1 | -6.0 | -1.1 | -4.8 | -6.4 | -2.8 | . | . | . | . | . | .
CCC(=O)N(C)C[C@H]1Oc2ncc(-c3ccc(C(=O)N(C)C)cc3)cc2C(=O)N([C@H](C)CO)C[C@H]1C | . | . | 1.9 | . | . | . | . | . | . | . | .
CC(=O)Nc1ccc(-c2nc3c(C)cccc3[nH]2)cc1 | . | 47.7* | 60.1* | -31.5 | -47.9 | 1.3 | 0.858 | 1.83 | -5.8 | -1.2 | -2.0
O=C(Nc1nc2ccc(Cl)cc2s1)c1cccc(N2C(=O)CCC2=O)c1 | 52.4 | ? | 66.8* | 8.8 | 2.3 | 1.67 | 1.02 | 1.33 | -11.6 | 11.3 | -0.2
COc1ccc(-c2csc(Nc3cc(C)ccn3)n2)cc1C | 19.2 | 13.0 | 46.4* | 17.3 | 21.2 | 1.27 | ? | 1.39 | -5.7 | -19.7 | -8.5
